Results filed as inconclusive are left out. A call without a number means that no potency is given here. The source made the active and inactive calls. Unless noted, the call rests on the fitted dose curve; in most records, active means well fitted curve in the direction sought with a large enough effect; inconclusive means small, poorly fitted or top-dose-only effect, or another doubt; inactive means no such curve, though single readings can be large; an effect the other way counts as inactive or inconclusive.
Columns and labels:
[1] = biological target: Calcium and integrin-binding protein 1 (Homo sapiens) (UniProt Q99828); experiment: Primary qHTS for Identification of Calcium Integrin Binding Protein 1 (CIB1) Competitor (AID 1508620);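 further: GST tagged CIB1 binding a fluorescein labelled alphaIIb integrin peptide tracer; top concentration of the series differs between compounds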
Chain of Calcium and integrin-binding protein 1 (Homo sapiens) (Q99828 whole entry, looked up): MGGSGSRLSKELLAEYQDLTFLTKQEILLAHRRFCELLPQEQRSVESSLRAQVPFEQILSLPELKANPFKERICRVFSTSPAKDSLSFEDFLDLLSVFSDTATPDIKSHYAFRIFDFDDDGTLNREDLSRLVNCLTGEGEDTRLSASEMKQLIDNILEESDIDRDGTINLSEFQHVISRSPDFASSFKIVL
Outline: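 Fluorescence polarization competition: GST-tagged CIB1 (1 uM final) preincubated with compound 15 min at room temperature, then FITC-labelled alphaIIb peptide (100 nM final) added. After 15 min at room temperature, polarization read at Ex 480/Em 540.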

[2] = biological target: Lysosomal acid glucosylceramidase (Homo sapiens) (UniProt P04062); experiment: Glucocerebrosidase-p2 (AID 348; in the data active means potency below about 10 µM; further: potency means the concentration at half of the fitted maximal effect); conditions: purified GBA, blue fluorogenic substrate, 40 min
Chain of Lysosomal acid glucosylceramidase (Homo sapiens) (P04062 whole entry, looked up): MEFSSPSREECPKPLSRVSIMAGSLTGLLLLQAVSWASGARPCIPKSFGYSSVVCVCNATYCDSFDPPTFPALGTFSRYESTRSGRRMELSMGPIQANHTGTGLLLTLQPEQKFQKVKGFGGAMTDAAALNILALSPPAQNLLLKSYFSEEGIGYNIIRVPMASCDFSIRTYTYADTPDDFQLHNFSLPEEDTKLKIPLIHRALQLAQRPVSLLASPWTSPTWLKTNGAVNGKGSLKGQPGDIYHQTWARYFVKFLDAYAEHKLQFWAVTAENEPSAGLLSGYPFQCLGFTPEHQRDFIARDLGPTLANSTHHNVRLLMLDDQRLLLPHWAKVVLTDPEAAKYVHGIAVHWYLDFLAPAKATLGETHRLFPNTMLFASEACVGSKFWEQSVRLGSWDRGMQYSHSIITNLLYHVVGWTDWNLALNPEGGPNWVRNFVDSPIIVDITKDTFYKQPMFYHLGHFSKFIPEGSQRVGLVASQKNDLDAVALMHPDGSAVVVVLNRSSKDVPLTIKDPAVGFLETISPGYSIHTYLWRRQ
Outline: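 Compounds titrated from 0.6 nM upwards against 0.2 nM enzyme in pH 5.9 citric acid/KH2PO4, taurocholate, tween-20; blue fluorogenic substrate 80 uM, 40 min room temperature, stopped and read Ex 365/Em 440 for AC50.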

[3] = AP1 Signaling Pathway (AID 357; active means well fitted curve in either direction with a large enough effect, not every such curve was filed as active;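 further: ME-180 reporter cells stimulated with EGF at its EC50 level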); conditions: ME-180 AP-1-bla reporter, EGF-induced, beta-lactamase ratio, 5 h; at 7.69 µM (top of the series) unless noted
Outline: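 Read-out was the 460nm/530nm emission ratio (excitation 405nm) after CCF4 loading for 2.5 hours at room temperature. Cells carried an AP-1-driven beta-lactamase reporter, were stimulated with EC50 EGF plus compound for 5 hours, and AC50 values came from titrations.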

[4] = biological target: Cytochrome P450 1A2 (Homo sapiens) (UniProt P05177); experiment: p450-cyp1a2 (AID 410; calls by dose curve; further: potency means the concentration at half of the fitted maximal effect)
Chain of Cytochrome P450 1A2 (Homo sapiens) (P05177 whole entry, looked up): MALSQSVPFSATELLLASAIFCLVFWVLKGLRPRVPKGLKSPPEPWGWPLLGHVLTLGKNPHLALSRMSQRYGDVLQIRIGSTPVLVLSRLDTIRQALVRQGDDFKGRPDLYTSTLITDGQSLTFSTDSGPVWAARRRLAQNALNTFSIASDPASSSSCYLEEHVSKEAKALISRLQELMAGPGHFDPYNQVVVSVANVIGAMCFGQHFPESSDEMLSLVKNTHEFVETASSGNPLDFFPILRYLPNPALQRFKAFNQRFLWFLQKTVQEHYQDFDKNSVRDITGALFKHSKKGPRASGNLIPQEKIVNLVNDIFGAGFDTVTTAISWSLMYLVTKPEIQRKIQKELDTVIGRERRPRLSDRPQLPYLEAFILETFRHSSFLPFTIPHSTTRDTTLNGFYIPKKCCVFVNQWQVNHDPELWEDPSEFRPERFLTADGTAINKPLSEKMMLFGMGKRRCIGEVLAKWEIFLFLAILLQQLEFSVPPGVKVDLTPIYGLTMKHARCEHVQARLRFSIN
Outline: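 Inhibition was calculated relative to 57 uM furafylline (full inhibition). The reaction used human CYP1A2 at 20nM with Luciferin-ME at its Km, 100uM, driven by an NADPH-regenerating system for 60 min at room temperature.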

[5] = NFAT Signaling Pathway (AID 444; active means well fitted curve in either direction with a large enough effect, not every such curve was filed as active;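 further: carbachol stimulus at about its EC50 of 1 µM final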); conditions: Jurkat NFAT-bla M1, carbachol, beta-lactamase ratio, 5 h; at 7.69 µM (top of the series) unless noted
Outline: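 Jurkat cells with NFAT-driven β-lactamase reporter and co-expressed M1 receptor, stimulated with carbachol (final 1 uM, ~EC50), compound titration, 5 h at 37 °C. CCF4 loaded 1 h at RT; 460/530 nm ratio gave %activity and AC50.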

[6] = Stat Signaling Pathway (AID 446; active means well fitted curve in either direction with a large enough effect, not every such curve was filed as active;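 further: ME-180 cervical cancer cells given 40 pM IL-6 alongside compound; SIE-controlled beta-lactamase reporter measured as 460/530 nm FRET emission ratio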); conditions: ME-180 (cervical carcinoma) SIE beta-lactamase reporter, IL-6 stimulated, 5 h; at 7.69 µM (top of the series) unless noted
Outline: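 IL-6/STAT signaling read in ME-180 cells via an SIE beta-lactamase reporter. Stimulus was 40 pM IL-6 (its AC50) for 5 hrs, so both activation and inhibition register.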

[7] = biological target: Glucocorticoid receptor (Homo sapiens) (UniProt P04150); experiment: GR-EFC Redistribution (AID 451; calls by dose curve; further: potency means the concentration at half of the fitted maximal effect); conditions: CHO-K1 GR-EFC translocation, beta-gal luminescence, 2 h
Chain of Glucocorticoid receptor (Homo sapiens) (P04150 whole entry, looked up, the tested form may be a part): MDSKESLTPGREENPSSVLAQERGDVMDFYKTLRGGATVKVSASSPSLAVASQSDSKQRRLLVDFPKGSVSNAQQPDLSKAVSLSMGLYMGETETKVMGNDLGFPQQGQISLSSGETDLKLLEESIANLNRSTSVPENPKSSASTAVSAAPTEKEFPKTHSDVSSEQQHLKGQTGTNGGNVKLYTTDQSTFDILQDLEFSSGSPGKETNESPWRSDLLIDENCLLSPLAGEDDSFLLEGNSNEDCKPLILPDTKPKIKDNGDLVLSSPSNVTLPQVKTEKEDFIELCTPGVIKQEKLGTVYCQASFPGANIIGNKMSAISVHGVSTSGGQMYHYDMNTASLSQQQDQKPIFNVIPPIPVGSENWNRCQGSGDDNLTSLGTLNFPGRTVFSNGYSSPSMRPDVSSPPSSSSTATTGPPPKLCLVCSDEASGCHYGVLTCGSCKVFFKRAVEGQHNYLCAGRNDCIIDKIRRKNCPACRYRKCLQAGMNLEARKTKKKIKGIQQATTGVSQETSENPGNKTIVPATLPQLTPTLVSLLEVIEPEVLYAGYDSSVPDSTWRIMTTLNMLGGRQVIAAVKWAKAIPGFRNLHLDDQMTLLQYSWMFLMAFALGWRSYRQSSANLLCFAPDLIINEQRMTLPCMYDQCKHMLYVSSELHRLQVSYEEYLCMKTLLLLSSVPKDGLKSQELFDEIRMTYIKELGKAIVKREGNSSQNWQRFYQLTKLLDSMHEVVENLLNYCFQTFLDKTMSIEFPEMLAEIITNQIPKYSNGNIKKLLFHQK
Outline: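 CHO-K1 cells expressing nuclear EA and GR-ED fragments of b-gal; compounds titrated up to 46 uM final, 2 h at 37 C. GR nuclear translocation read as complemented b-gal luminescence after 1 h RT detection.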

[8] = biological target: Mitogen-activated protein kinase 10 (Mus musculus) (UniProt Q61831); experiment: JNK3 AlphaScreen Assay (AID 530; active means well fitted curve in either direction with a large enough effect, not every such curve was filed as active;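 further: kinase came from lysate of stimulated human HepG2 cells; signal reports phosphorylation of biotinylated GST-cJun 1-79 at Ser73 with 10 µM ATP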)
Outline: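 qHTS format: compounds tested as titrations against IL-1beta/TNF-alpha-activated HepG2 lysate JNK3 with biotin-GST-cJun substrate and 10 uM ATP at room temperature. Loss of anti-phospho-cJun AlphaScreen signal indicates inhibition.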

[9] = biological target: 3',5'-cyclic-AMP phosphodiesterase 4B (Homo sapiens) (UniProt Q07343); experiment: qHTS Assay for Inhibitors of PDE-IV (AID 607; active means well fitted activation curve with a large enough effect in the main read-out, with a control signal flat, not every such curve was filed as active)
Chain of 3',5'-cyclic-AMP phosphodiesterase 4B (Homo sapiens) (Q07343 whole entry, looked up): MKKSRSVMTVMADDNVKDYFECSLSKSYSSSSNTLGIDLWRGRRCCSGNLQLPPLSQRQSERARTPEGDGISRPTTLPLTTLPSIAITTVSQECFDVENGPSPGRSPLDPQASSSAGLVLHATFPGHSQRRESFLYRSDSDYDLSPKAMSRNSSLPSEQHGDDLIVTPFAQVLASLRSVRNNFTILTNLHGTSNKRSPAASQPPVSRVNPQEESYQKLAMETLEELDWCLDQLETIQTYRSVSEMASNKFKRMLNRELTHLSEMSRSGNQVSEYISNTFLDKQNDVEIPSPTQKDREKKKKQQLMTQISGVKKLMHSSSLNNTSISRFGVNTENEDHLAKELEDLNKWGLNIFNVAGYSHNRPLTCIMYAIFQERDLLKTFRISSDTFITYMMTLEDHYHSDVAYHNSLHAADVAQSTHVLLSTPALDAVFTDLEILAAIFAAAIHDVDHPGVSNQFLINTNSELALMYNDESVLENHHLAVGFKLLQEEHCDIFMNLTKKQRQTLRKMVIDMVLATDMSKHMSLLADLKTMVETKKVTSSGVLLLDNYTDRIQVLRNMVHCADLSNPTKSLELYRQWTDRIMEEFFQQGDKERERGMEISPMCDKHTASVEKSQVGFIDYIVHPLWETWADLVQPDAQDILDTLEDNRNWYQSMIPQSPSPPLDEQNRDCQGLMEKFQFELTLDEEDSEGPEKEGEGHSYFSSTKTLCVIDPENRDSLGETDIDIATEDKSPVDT
Outline: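 Live HEK293 cells with a modified cyclic nucleotide-gated (CNG) channel report intracellular cAMP via membrane-potential dye fluorescence (ex 535/em 590 nm). Endogenous PDE-IV was targeted. Compounds were tested at up to 22.9 uM final; RO 20-1724 100 uM served as control.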

[10] = biological target: Cytochrome P450 2D6 (Homo sapiens) (UniProt P10635); experiment: qHTS Assay for Inhibitors and Substrates of Cytochrome P450 2D6 (AID 891); further: potency means the concentration at half of the fitted maximal effect; nearly all actives have a fitted effect of over 60% in size
Chain of Cytochrome P450 2D6 (Homo sapiens) (P10635 whole entry, looked up): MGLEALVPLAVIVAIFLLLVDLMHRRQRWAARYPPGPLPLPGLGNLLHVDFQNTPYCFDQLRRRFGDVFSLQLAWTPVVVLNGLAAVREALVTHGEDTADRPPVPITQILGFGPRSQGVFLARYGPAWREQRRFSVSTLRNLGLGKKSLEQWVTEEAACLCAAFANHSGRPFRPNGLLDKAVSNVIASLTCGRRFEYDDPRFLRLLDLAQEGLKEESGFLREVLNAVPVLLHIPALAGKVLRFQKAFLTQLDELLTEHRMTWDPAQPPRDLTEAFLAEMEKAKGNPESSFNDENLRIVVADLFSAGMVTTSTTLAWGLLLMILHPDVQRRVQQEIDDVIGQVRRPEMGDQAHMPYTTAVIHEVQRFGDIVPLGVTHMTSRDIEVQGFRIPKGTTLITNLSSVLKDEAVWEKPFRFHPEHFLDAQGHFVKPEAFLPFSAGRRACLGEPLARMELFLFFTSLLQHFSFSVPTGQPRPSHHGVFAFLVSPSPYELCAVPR
Outline: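 Human CYP2D6 (5 nM) with 30 uM Luciferin-ME EGE (at Km) in 100 mM KPO4, compound preincubated 10 min, then NADPH regeneration system for 60 min at room temperature. Luciferin read by luminescence; normalized to 1.43 uM quinidine.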

[11] = Confirmation and Secondary Assay for Modulators of Hemoglobin Beta Chain Splicing at IVS2 654 locus (AID 910);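 further: HeLa cells stably carrying EGFP split by mutant beta-globin IVS2-654 intron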
Outline: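 HeLa cells stably expressing EGFP interrupted by β-globin IVS2-654 intron, seeded overnight in Opti-MEM/2% FCS, then treated 2 days at 37 °C. Restored splicing read as total peak GFP intensity per well by laser scanning cytometry (488 nm excitation, 500–520 nm emission); 500 nM antisense PNA as control.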

[12] = Confirmation and Secondary Assay for Modulators of Hemoglobin Beta Chain Splicing at IVS2 705 locus (AID 930);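 further: HeLa cells stably expressing the EGFP-705 splicing reporter; GFP fluorescence per well restored by corrected splicing of the IVS2-705 intron in EGFP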
Outline: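 Fluorescence gain (488 nm laser, 500-520 nm PMT) reflects restored correct splicing of a mutant IVS2-705 intron inside EGFP in stably transfected HeLa cells after 2-day compound treatment.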

[13] = qHTS Assay for Lipid Storage Modulators (AID 1519; calls by dose curve); conditions: Drosophila S3 cells, BODIPY lipid droplet/cell ratio, laser cytometry, cells loaded with oleic acid
Outline: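 Cells seeded at 5,000 per well were treated with compounds over a concentration series and loaded with oleic acid (400 uM, as added). Lipid droplet fluorescence (488 nm excitation, 500-530 nm channel) was read by laser-scanning cytometry and normalized to 20 uM Triacsin C.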

[14] = biological target: Ubiquitin carboxyl-terminal hydrolase 1 (Homo sapiens) (UniProt O94782); experiment: Inhibitors of USP1/UAF1: Pilot qHTS (AID 504865);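 further: rhodamine fluorescence freed from ubiquitin-rhodamine substrate followed over time; top concentration of the series differs between compounds; nearly all actives have a fitted effect of over 35% in size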
Chain of Ubiquitin carboxyl-terminal hydrolase 1 (Homo sapiens) (O94782 whole entry, looked up): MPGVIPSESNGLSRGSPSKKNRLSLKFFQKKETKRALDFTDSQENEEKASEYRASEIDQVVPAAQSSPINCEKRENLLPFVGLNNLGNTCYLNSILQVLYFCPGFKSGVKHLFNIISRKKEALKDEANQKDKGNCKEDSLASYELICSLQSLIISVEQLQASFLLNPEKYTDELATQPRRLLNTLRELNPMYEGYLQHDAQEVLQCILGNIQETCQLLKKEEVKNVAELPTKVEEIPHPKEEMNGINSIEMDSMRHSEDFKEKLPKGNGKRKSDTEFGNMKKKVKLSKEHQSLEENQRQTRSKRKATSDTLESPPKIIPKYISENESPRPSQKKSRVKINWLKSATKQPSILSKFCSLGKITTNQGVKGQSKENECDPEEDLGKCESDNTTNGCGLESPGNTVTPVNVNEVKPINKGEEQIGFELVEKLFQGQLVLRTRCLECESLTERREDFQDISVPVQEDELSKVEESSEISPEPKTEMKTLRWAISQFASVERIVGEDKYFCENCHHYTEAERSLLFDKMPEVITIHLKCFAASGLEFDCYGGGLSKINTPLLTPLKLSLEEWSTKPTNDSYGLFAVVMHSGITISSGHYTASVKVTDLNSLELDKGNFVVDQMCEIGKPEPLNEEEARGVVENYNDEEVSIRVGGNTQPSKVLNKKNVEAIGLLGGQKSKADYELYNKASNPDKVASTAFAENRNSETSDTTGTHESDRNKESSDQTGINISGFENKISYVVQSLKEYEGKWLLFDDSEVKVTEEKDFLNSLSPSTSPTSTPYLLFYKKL
Outline: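 Deubiquitinase activity followed as kinetic rhodamine fluorescence release from 150 nM Ub-Rho. 1 nM USP1/UAF1 with compound, after 15 min room-temperature preincubation, in HEPES pH 7.8 buffer containing TCEP, EDTA, BSA and Tween-20.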

[15] = Primary qHTS for small molecule stabilizers of the endoplasmic reticulum resident proteome: Secreted ER Calcium Modulated Protein (SERCaMP) assay (AID 1508630)
Outline: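 GLuc-SERCaMP-expressing SH-SY5Y cells, pretreated 16 h with compound, are challenged with thapsigargin to empty ER calcium stores; after 4 h, coelenterazine is added directly to the medium and luminescence is imaged.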

[16] = qHTS profiling for inhibitors of Plasmodium falciparum (3D7) proliferation (AID 743322);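 further: infected erythrocytes exposed to compound for 72 h before lysis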; conditions: P. falciparum 3D7 proliferation; at 28.7 µM (top of the series)
Outline: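 Erythrocytes infected with P. falciparum (0.3% parasitemia, 2.5% hematocrit) incubated with compounds 72 h at 37 C, 5% CO2. Lysis with saponin/Triton buffer containing SYBR Green I, overnight at room temperature in the dark; DNA fluorescence (485/535 nm) normalised to 0.29 uM artemisinin and DMSO.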

[17] = qHTS profiling for inhibitors of Plasmodium falciparum (DD2) proliferation (AID 743323; call rule not given here); conditions: lower = more inhibition; at 28.7 µM (top of the series)
Outline: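 Parasite proliferation measured via DNA-dye fluorescence, as uninfected erythrocytes lack DNA. Cultures at 0.3% parasitemia and 2.5% hematocrit incubated 72 h with compound; signal scaled between vehicle and 0.29 uM artemisinin wells.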

[18] = qHTS profiling for inhibitors of Plasmodium falciparum (HB3) proliferation (AID 743324); conditions: Plasmodium falciparum HB3 blood-stage proliferation; at 28.7 µM (top of the series)
Outline: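 P. falciparum HB3 grown in erythrocytes (0.3% parasitemia, 2.5% hematocrit final) with compound for 72 h at 37 C, 5% CO2. Parasite DNA detected by SYBR Green after saponin/triton lysis overnight; normalized to 0.29 uM artemisinin and DMSO.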

With `Cc1cc2c(s1)c1cnn(Cc3ccc(F)c(F)c3)c(=O)c1n2C` the Potency [1] was “inactive”.

With `Nc1cccc(CNc2ccc(S(=O)(=O)Nc3nccs3)cc2)c1O` the Potency [1] was “inactive”.

For `c1nc(N2CCNCC2)c2cc(-c3ccc4c(c3)OCO4)ccc2n1`, the Potency [2] was > 11.4 µM (inactive), the activity change, negative = inhibition [3] was -9.83% (inactive) and the Potency [4] was 2 µM (active). The activity change, negative = inhibition [5] was -0.53% (inactive), the activity, negative = inhibition [6] was 1.4% (inactive) and the Potency [7] was > 46 µM (inactive). The outcome [8] was “inactive”, the Potency [9] was “inactive” and the Potency [10] was 2.51 µM (active). The outcome [11] was “inactive”, the outcome [12] was “inactive” and the activity change, negative = inhibition ([13]; at 57.5 µM (top of the series)) was 13.1% (inactive). For the same compound, the max response ([13]; measured here: cell count channel max response) was 9.51%, the max response ([13]; measured here: lipid channel max response) was 19.9% and the Potency [14] was “inactive”. The Potency [1] was “inactive” and the Potency [15] was “inactive”.

For `Fc1cc(Nc2nc(-c3ccncc3)nc3ccccc23)ccc1-c1cn[nH]c1`, the Potency [1] was “inactive”.

With `N#Cc1ccc(Nc2ncc(-c3cccc4ccccc34)o2)cc1` the Potency [1] was “inactive”.

For `CN(Cc1ccccc1)C(=O)C1CCN(Cc2cccc3ccccc23)CC1`, the Potency [1] was “inactive”.

In the case of `Cc1noc(C)c1C(=O)N1CCC2(CCCN(C(c3ccccc3)c3ccccc3)C2)CC1`, the Potency [2] was > 11.4 µM (inactive), the Potency [4] was “inactive” and the activity, negative = inhibition [6] was -11.6% (inactive). The Potency [7] was > 46 µM (inactive), the outcome [8] was “inactive” and the Potency [9] was “inactive”. It also gave a remaining parasite growth % (stronger effect = lower value) [16] of 18.5%, an activity, percent of control [17] of 22.6% and a remaining proliferation (% of control), lower = more inhibition [18] of 10.2%. For the same compound, the Potency [1] was “inactive” and the Potency [15] was “inactive”.

— PubChem BioAssay (NCATS)
